Reference: the supplement of paper PMC12669797
Counter-ions that a name gives are not always drawn.

How the values were obtained:
ES2 = experiment: cell viability relative to DMSO control (MTS) (fraction of DMSO control); higher = more viable cells / less growth inhibition; conditions: 10 µM; 48 h
Procedure, shortened: (§1)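 TOV-21G and ES2 clear cell carcinoma cells were plated in 96-well plates at 5000 cells per well, grown for 24 h, and then exposed to a 367-compound […] library at a final concentration of 10 µM, with vehicle alone in control wells. An MTS assay (CellTiter 96 AQueous One Solution) was read 48 h later according to the manufacturer's protocol. Viability is reported as a fraction of the vehicle control.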

TOV-21G = experiment: as above; conditions: 10 µM; 48 h
Procedure, shortened: as §1

SMILES	cell viability (ES2)	cell viability (TOV-21G)
CC(C)C(=O)Nc1ccc([N+](=O)[O-])c(C(F)(F)F)c1 [Flutamide]	0.917	1.09
NC(=O)c1cccc2cn(-c3ccc([C@@H]4CCCNC4)cc3)nc12 [MK-4827 (Niraparib)]	0.61	0.783
CC(C)[C@H](CO)Nc1nc(Nc2cccc(Cl)c2)c2ncn(C(C)C)c2n1 [purvalanol A]	0.657	0.607
O=[N+]([O-])c1ccc(-c2nc(-c3ccc(F)cc3)c(-c3ccncc3)[nH]2)cc1	0.835	0.976
CCCOc1ccccc1-c1nc2[nH]nnc2c(=O)[nH]1 [Zaprinast]	0.909	1.03
O=C(Nc1cccc(Nc2nccc(Nc3cccc(C(F)(F)F)c3)n2)c1)C1CC1 [Aurora kinase inhibitor III]	0.94	0.573
CCN1/C(=C/C(C)=O)Sc2ccc(OC)cc21	0.857	1.01
CCCCC[C@H](CC(=O)NO)C(=O)N[C@H](C(=O)N1CCC[C@H]1CO)C(C)C [Actinonin]	1	0.848
Nc1cccc2c1CN(C1CCC(=O)NC1=O)C2=O (centres undefined) [lenalidomide]	0.928	0.954
CCCCCCCCCCCCCCOc1ccc(C(=O)O)o1	1.21	0.947
COc1cccc2c1C(=O)c1c(O)c3c(c(O)c1C2=O)C[C@@](O)(C(C)=O)C[C@@H]3O[C@H]1C[C@H](N)[C@H](O)[C@H](C)O1 [Daunorubicin, HCl]	0.435	0.527
O=Nc1c(-c2c(O)[nH]c3ccccc23)[nH]c2ccccc12 [indirubin-3'-monoxime]	0.696	0.491
